Source: PubChem BioAssay AID720582 (The Scripps Research Institute Molecular Screening Center, 2013)
Values joined by “and” are separate entries in the source; they are usually repeats but may differ in a detail not shown here. Identical values can stand only once. In all, about 370,000 compounds went through this assay and about 2,300 (0.62%) were called active.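 How the source made its calls: active means inhibition above a per-campaign cutoff equal to the mean of compounds falling between control-based bounds plus 3 SD (cut at about 20% in these data); inactive means the rest.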 Shown is part of a subset that was picked to be rich in actives. More than one record can exist for a structure, and the calls need not agree.

target: Disintegrin and metalloproteinase domain-containing protein 10 (Homo sapiens) (UniProt O14672); experiment: human ADAM10 inhibitors, primary screen, biochemical, QFRET, HTS (AID 720582); conditions: recombinant ADAM10, EDANS/DABCYL FRET peptide cleavage, 3 h; at 7 µM; stronger effect = higher value;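 further: 0% = DMSO wells while the 100% control is not disclosed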
Sequence (O14672 214-748 limits assumed): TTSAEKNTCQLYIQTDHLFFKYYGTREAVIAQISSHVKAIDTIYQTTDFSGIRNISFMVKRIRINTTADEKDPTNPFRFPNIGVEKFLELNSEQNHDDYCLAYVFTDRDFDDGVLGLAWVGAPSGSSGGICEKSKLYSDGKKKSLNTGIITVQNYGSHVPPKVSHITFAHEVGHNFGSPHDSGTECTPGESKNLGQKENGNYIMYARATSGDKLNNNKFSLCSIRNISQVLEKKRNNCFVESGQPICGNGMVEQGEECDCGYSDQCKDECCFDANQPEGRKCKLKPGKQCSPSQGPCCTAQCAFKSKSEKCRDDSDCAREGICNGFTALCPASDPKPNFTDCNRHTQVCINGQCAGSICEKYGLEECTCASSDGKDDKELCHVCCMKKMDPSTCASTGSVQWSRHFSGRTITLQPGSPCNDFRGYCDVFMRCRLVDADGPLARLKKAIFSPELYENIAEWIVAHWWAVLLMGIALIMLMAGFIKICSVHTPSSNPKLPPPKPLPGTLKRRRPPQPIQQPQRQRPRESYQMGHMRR

Compound | inhibition
CCn1c(CNc2ccc(OC)cc2)nnc1SCC(=O)c1ccc(OC)cc1 | -4.28% (inactive)
CCC(=O)OCc1c(C(F)(F)F)nn(C)c1Oc1cccc(C(F)(F)F)c1 | -6.05% (inactive)
O=C(OCc1ccc(-c2ccccc2)cc1)c1cccc(O)c1 | 23.1% (active)
O=C(COC(=O)CCc1nc2ccccc2c(=O)[nH]1)Nc1ccc(N2CCOCC2)cc1 | 0.32% (inactive)
CC(C)N1CCCCC(NC(=O)C(C)(C)C)C1=O (stereo unspecified) | -0.89% (inactive)
O=C(CCCCCN1C(=O)C2C3C=CC(C3)C2C1=O)Nc1ccccc1 (stereo unspecified) | 1.21% (inactive)
CCOC(=O)[C@]12CCCCC/C=C\1N(Cc1ccc(OC)cc1)C(=O)[C@H]2CC(=O)N1CCOCC1 | 3.26% (inactive)
N[C@@H](Cc1ccccc1)C(=O)N1CCC[C@@H]1C(=O)N1CCC2CCN(S(=O)(=O)c3ccccc3)CC21 (stereo partly specified) | -2.11% (inactive)
CCOC(=O)[C@@]12CCC3=C1N(CCC3)C(=O)[C@H](CC(=O)N1CCN(C(=O)c3ccco3)CC1)C2 | 0.02% (inactive)
CSc1ccc(C=Nn2c(-c3ccc(F)cc3)n[nH]c2=S)cc1 | -11.4% (inactive)
CCOc1ccc(Br)cc1S(=O)(=O)Nc1ccc(S(=O)(=O)Nc2cc(C)on2)cc1 | -5.64% (inactive)
CN(C)c1ccc(NC(=O)NC2CCCCN(Cc3ccc(Cl)cc3)C2=O)cc1 (stereo unspecified) | 8.78% (inactive)
CC1=C(C(=O)N2CCOCC2)CC(CC(=O)NCc2cccs2)C(=O)N1CCCN1CCCC1=O (stereo unspecified) | -13.7% (inactive)
CCOc1ccc(Oc2c(Cl)cnn(-c3ccc(C)cc3)c2=O)cc1 | 0.21% (inactive)
CC(C)CNC(=O)OCc1cn(Cc2ccc(F)cc2)nn1 | 2.74% (inactive)
O=C(CSc1nnc(COc2ccccc2)n1Cc1ccco1)c1ccc2ccccc2c1 | 9.91% (inactive)
N#C/C(=C\c1cccnc1)C(=O)Nc1ccc(SC(F)F)cc1 | 9.34% (inactive)
CCOc1ccc(/C=N/NC(=O)C(C)Sc2ccccn2)cc1OCC (stereo unspecified) | -1% (inactive)
CCOc1ccc(N2C(=O)CC(N(CCc3ccc(OC)c(OC)c3)C(=S)Nc3ccccc3)C2=O)cc1 (stereo unspecified) | 23.9% (active) and 6.83% (inactive)
Cc1cc(NS(=O)(=O)c2ccc(NC(=O)CSc3nnc(-c4ccc(C(C)(C)C)cc4)n3Cc3ccco3)cc2)nc(C)n1 | 5.55% (inactive)
S=c1[nH]ccn1-c1ccc(Cl)cc1 | -2.53% (inactive)

Compound | inhibition
CCCCC(=O)N[C@@H]1CC[C@@]23CCCN2C(=O)CCC[C@H]3[C@H]1C | -8.02% (inactive)
O=C(NCCc1c[nH]c2ccccc12)OCc1cn(-c2c(F)cccc2F)nn1 | 2.44% (inactive)
COc1ccccc1CC1(C)C(=O)Nc2ccc(OC(F)(F)F)cc21 (stereo unspecified) | 22.6% (active)
Cc1ccc(Cn2cc(CN3[C@@H](C)COc4cc(Br)ccc4S3(=O)=O)nn2)cc1 | -3.91% (inactive)
Cc1ccc(S(=O)(=O)c2c(COC(=O)c3cccc(Cl)c3)c(-c3ccccc3)nn2C)cc1 | 4.59% (inactive)
O=C(NCC1COc2ccccc2O1)c1ccc(NC(=O)c2cc(F)ccc2F)cc1 (stereo unspecified) | -8.24% (inactive)
Cc1cc(C)cc(NC(=S)NCCc2c[nH]c3ccccc23)c1 | 28.5% (active)
O=S(=O)(c1cccc(S(=O)(=O)N2CCC(n3nnc4ccccc43)CC2)c1)N1CCCCC1 | 20.5% (active)
Cc1sc2nc(SCC(=O)c3ccc(O)c(O)c3)n(Cc3ccco3)c(=O)c2c1C | 15.9% (inactive)
O=S1(=O)c2c(cccc2N2CCSCC2)Oc2ccccc2CN1Cc1cn(Cc2ccc(F)cc2)nn1 | -1.57% (inactive)
O=C(NN1C(=O)C2C3C=CC(O3)C2C1=O)c1ccccc1 (stereo unspecified) | 1.76% (inactive)
C=CCC[C@H](Cc1ccc(F)cc1)C(=O)OC[C@@H](Cc1c[nH]c2ccccc12)NC(=O)[C@H](CC=C)CC(=O)N[C@H](CO)Cc1ccccc1 | 0.78% (inactive)
COc1ccc(-n2c(SCC(=O)NC3CCCC3)nnc2-c2ccncc2)cc1 | -6.99% (inactive)
Cc1ccc(NC(=O)Nc2cc(C)nn2-c2ccccc2)cc1 | -2.62% (inactive)
CCCSc1nc(NCc2ccco2)c2c3c(sc2n1)COC(C)(CC)C3 (stereo unspecified) | -57.9% (inactive)
CN(C)c1ccc(NC(=S)N(CCc2ccccc2)C2CC(=O)N(c3c(Cl)cccc3Cl)C2=O)cc1 (stereo unspecified) | 11.2% (inactive)
O=C(NCc1ccccc1)c1onc(CSc2ccncc2)c1C(=O)NCc1ccccc1 | 6.67% (inactive)
COc1ccc(C(=O)OCCN(C)C2CN(Cc3cn(Cc4cccc(C)c4)nn3)S(=O)(=O)C2)cc1OC (stereo unspecified) | 2.95% (inactive)
COc1ccc(C(=O)COC(=O)c2c(C)noc2C)cc1Cl | 3.87% (inactive)
CCOc1cc(NC(=O)CCl)c(OCC)cc1NC(C)=O | -2.95% (inactive)
CCc1ccccc1NC(=O)CSc1nnc(-c2cccs2)o1 | -1.28% (inactive)

Compound | inhibition
Cc1cc(Nc2ccccc2)n(C(=O)c2ccc(N)cc2)n1 | 21.3% (active)
CC1(Cc2cccc(C#N)c2)C(=O)Nc2ccc(-c3cccc(C(F)(F)F)c3)cc21 (stereo unspecified) | 33.6% (active)
COC1=C[C@H](C(=O)NCCNC(C)=O)[C@H](C)[C@@H](c2ccccc2)CC1=O | 4.85% (inactive)
O=C1[C@H]2[C@@H](c3ccc(C(F)(F)F)cc3)N[C@]3(CCCN(Cc4ccc(Cl)cc4)C3=O)[C@H]2C(=O)N1Cc1ccccc1 | 17.5% (inactive)
CC(C)c1ccc(S(=O)(=O)NC2CCCC2)cc1 | -3.8% (inactive)
COc1cccc(NC(=O)C2c3cc(OC)c(OC)cc3C(=O)N(C)C2c2cccnc2)c1 (stereo unspecified) | -5.09% (inactive)
Cc1cccc(CCNS(=O)(=O)c2ccc3c(c2)NC(=O)CO3)c1 | 0.59% (inactive)
O=C(Nc1cc(F)cc(F)c1)OC1CCC12CCC(c1ccccc1)CC2 (stereo unspecified) | 7.13% (inactive)
O=C(Nc1cc(Cl)cc(Cl)c1)OCCN1CCCC12CCC(c1ccccc1)CC2 (stereo unspecified) | 4.69% (inactive)
Cc1ccc(-n2c(SCC(=O)Nc3cccc4ccccc34)nnc2-c2ccco2)cc1 | 9.63% (inactive)
O=C(NCCNc1ccc([N+](=O)[O-])cc1)c1cccc2c(Br)cccc12 | -54.2% (inactive)
COc1ccc(S(=O)(=O)N2CCN(C(C)C(=O)Nc3ccc(C(C)C)cc3)CC2)cc1 (stereo unspecified) | 26.6% (active)
O=C(COC(=O)CCCSc1nc2ccccc2[nH]1)Nc1ccc(Oc2ccccc2)cc1 | 23.7% (active)
CN1[C@H](Cc2ccccc2)COc2cccc(N3CCSCC3)c2S1(=O)=O | -1.57% (inactive)
O=C(OC12CCCN(C1)/C(=C/c1ccccc1)C2)c1ccco1 (stereo unspecified) | 8.44% (inactive)
Cc1cccc(C2c3[nH]c4ccccc4c3CCN2C(=O)c2cc(-c3cccn3C)n[nH]2)n1 (stereo unspecified) | 20.4% (active)
CCCOc1ccc(F)cc1-c1cc(C(=O)NCc2ccc(F)cc2)[nH]n1 | 15.3% (inactive)
COC(=O)c1ccccc1-n1cc(COC(=O)NCCc2ccccc2)nn1 | -5.72% (inactive)
O=C(COC(=O)Cc1c[nH]c2ccccc12)NCCc1ccccc1 | 7.22% (inactive)
Cc1ccc(N2C(=O)N3[C@@H]4c5ccccc5OC[C@@H]4[C@@H](c4ccccc4)[C@@]3(C)C2=O)cc1 | 20.3% (active)
CCCCNC(=O)C[C@@H]1C(=O)N(CCc2ccc(Cl)cc2)C2=CCCC[C@]21C(=O)OCC | 1.59% (inactive)

Compound | inhibition
CCOC(=O)[C@]12CCCC=C1N(CCCOC)C(=O)[C@@H]2CC(=O)N1CCOCC1 | -0.44% (inactive)
O=C(O)COc1ccc(/C=N/O)cc1Br | 3.83% (inactive)
c1ccc2c(CCN3CCNC[C@H]3Cc3cccc4ccccc34)cccc2c1 | 79% (active)
CCCC(=O)Nc1cccc(NC(=S)NC(=O)C(C)Oc2ccc(Cl)cc2Cl)c1 (stereo unspecified) | 6.41% (inactive)
COc1cc(NS(=O)(=O)c2ccc(NC(=S)NC(=O)c3ccccc3)cc2)nc(OC)n1 | 6.57% (inactive)
Cc1cc(=O)[nH]c(SCC(=O)Nc2ccc(Cl)cc2C)n1 | -0.31% (inactive)
COc1ccc(Cl)cc1NC(=O)COC(=O)C(CC(C)C)N1C(=O)C2CC=CCC2C1=O (stereo unspecified) | 28% (active)
COc1ccc(OCC(=O)OCC(=O)Nc2ccc(S(=O)(=O)N3CCCCC3)cc2)cc1 | -5.59% (inactive)
Cn1c(Nc2ccccc2)cc(=O)n(C)c1=O | 7.08% (inactive)
C=CCC[C@@H](Cc1ccc(F)cc1)C(=O)OC[C@H](Cc1c[nH]c2ccccc12)NC(=O)[C@@H](CC=C)CC(=O)N(CCO)Cc1ccccc1 | 41.8% (active)
COc1ccc(-n2c(SCC(=O)Nc3ccc(C)c(Cl)c3)nc3ccccc3c2=O)cc1 | -4.98% (inactive)
COc1ccc(C2CC(c3ccccc3)=NN2C(=O)COC(=O)COc2ccccc2)cc1 (stereo unspecified) | 20.3% (active)
Cc1ccc(S(=O)(=O)N2C[C@]3(O)C[C@@H]4C(=O)N(c5ccccc5)C(=O)[C@@H]4C[C@]3(OC(=O)NC3CC3)C2)cc1 | -2.91% (inactive)
CC(=O)C1(C(=O)Nc2nccs2)CC(c2ccccc2C(F)(F)F)=NO1 (stereo unspecified) | -3.94% (inactive)
CC(=O)Nc1ccc(NC(=O)CSCc2cnn(-c3ccccc3)c2-n2cccc2)cc1 | -1.8% (inactive)
COc1cccc(CSc2nnc(-c3cccnc3)n2Cc2ccccc2)c1 | -11.6% (inactive)
O=C(CSc1nc2c(c(=O)[nH]1)CCCC2)N1CCCCC1 | 3.78% (inactive)
COc1cc(/C=C/c2ccc(/C=C/c3cc(OC)c(OC)c(OC)c3)cc2)cc(OC)c1OC | -373% (inactive)
